In the OligoGym collection:

Target: C1orf168
Experiment: pooled miR-30 sensor sort-seq; sequence = guide strand
Conditions: shRNA
Note: reference of the scale not given here.

| Sequence | sensor-assay potency score (higher = more potent) |
| --- | --- |
| TTCTCTTGAACTGACAGTGAAG | -0.905 |
| TTTCTGATTCTTCAGCACCGTT | -1.25 |
| TTGATGACAATAATCTCTTTGT | -0.247 |
| TATTAGAAGCAAACTAACCATC | -0.751 |
| TTTGTTTCCAGCTTTTTCCTGG | 0.241 |
| TTTCACATTCTCTTGAACTGAC | 0.742 |
| TTGACATGTAAACTGAAACTGA | -0.315 |
| TAGAAGCAAACTAACCATCTGC | 0.515 |
| TAGACATTGAAAGATAACCTTT | -0.653 |
| TTCTAGGAGAGAAACTTTCTGA | -0.177 |
| TTTCTTGAAGAATTGCTGCAGT | 0.0759 |
| TATCACTAGATTTTGTTCGGTG | 0.284 |

Target: C1orf61
Experiment: as above
Conditions: shRNA

| Sequence | sensor-assay potency score (higher = more potent) |
| --- | --- |
| TTTGGTCTCCCAACTTAGCCAT | -0.53 |
| TTGGTCTCCCAACTTAGCCATG | -1.74 |
| TATAGCCATATAGATCTTGGTT | -1.16 |
| TATAGATCTTGGTTAGACATGG | -0.143 |
| TTCTTCTTTTTGGTCTCCCAAC | -1.55 |
| TTCTTTTTGGTCTCCCAACTTA | -0.917 |
| TCTATCGTCCACACGGAGGAAG | -0.948 |
| TTGAGAGGTCCTGAGTGGCAGG | -0.741 |
| TTGTGCTGCCTGGAGGACGAGG | -1.4 |
| AACCAGATGAAGTACATTCTTC | -0.97 |
| TCGGGGACTTGAGAGGTCCTGA | -0.479 |
